Experimental findings from PubChem BioAssay (NCI) are described below.

Where “and” joins values, the source holds several entries; their conditions need not be identical. Equal entries are not always repeated. Compounds without any hit were thinned out: in the full panel of roughly 83,000, 20% have a hit.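 In brief: 96-well plates, 48 h treatment, single concentration, percent growth endpoint.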 Some compounds were tested as several samples or in several runs, with calls that do not always agree. Calls of active or inactive are those of the source. The calls were made as follows: active = growth percent below 10; inactive = the rest.

Holding throughout (assay): NCI-60 one-dose screen, 48 h (100 = growth as untreated, 0 = no growth, -100 = all killed)
One assay relates to NCI-H226 lung. As to conditions: 10 µM.
A further assay deals with NCI-H322M lung. As to conditions: 10 µM.
The next assay deals with HOP-62 NSCLC. The conditions noted are these: 10 µM.
For another assay, the system named is NCI-H460 lung. The conditions noted are these: 10 µM.
Another assay has as its system HOP-92 NSCLC. As to conditions: 10 µM.
The next assay concerns NCI-H522 lung. The conditions noted are these: 10 µM unless noted.
A further assay deals with A549/ATCC NSCLC. As to conditions: 10 µM.
Another assay deals with 786-0 renal. As to conditions: 10 µM.
The next assay deals with COLO 205 colon. As to conditions: 10 µM.
The test system of another assay is DU-145 prostate. The conditions noted are these: 10 µM unless noted.
The subject of another assay is K-562 leukemia. The conditions noted are these: 10 µM.
The subject of a further assay is MALME-3M melanoma. As to conditions: 10 µM.
In the next assay the test system is MDA-MB-231 breast. The conditions noted are these: 10 µM.
Another assay relates to RXF 393 renal. As to conditions: 10 µM unless noted.
The next assay relates to SF-268 CNS. The conditions noted are these: 10 µM.
The next assay has as its system SF-295 CNS. As to conditions: 10 µM.
The subject of the next assay is SF-539 CNS. As to conditions: 10 µM.
The test system of another assay is UACC-257 melanoma. As to conditions: 10 µM.
Another assay relates to M14 melanoma. As to conditions: 10 µM.
In the next assay the test system is NCI-H23 lung. The conditions noted are these: 10 µM.

In the case of `NC1=C(Cl)C(=O)c2ccccc2C1=O`, the growth in the assay on NCI-H226 lung was 103% (inactive); in the assay on NCI-H322M lung it was 98.6% (inactive); in the assay with HOP-62 NSCLC, 62.4% (inactive); with NCI-H460 lung, 25.3% (inactive); with HOP-92 NSCLC, 96.8% (inactive); in the assay on NCI-H522 lung it was 73.6% (inactive). Moreover, the growth with A549/ATCC NSCLC was 45% (inactive); with 786-0 renal, 106% (inactive); in the assay on COLO 205 colon, 95.2% (inactive); in the assay on DU-145 prostate, 27.1% (inactive); in the assay on K-562 leukemia it was 57% (inactive); in the assay with MALME-3M melanoma, -26.3% (active). Moreover, the growth in the assay on MDA-MB-231 breast was 72.1% (inactive); in the assay on RXF 393 renal it was 103% (inactive); in the assay on SF-268 CNS, 71.7% (inactive); in the assay with SF-295 CNS, 41% (inactive); with SF-539 CNS it was 75.4% (inactive); in the assay on UACC-257 melanoma it was 56.6% (inactive). Moreover, in the assay on M14 melanoma, the growth is 28.7% (inactive).

In the case of `CC1=CC(C)=Nc2ccc(Cl)cc2N1`, the growth is 94.1% (inactive) with NCI-H23 lung; 97.6% (inactive) with NCI-H226 lung; 102% (inactive) with NCI-H322M lung; 105% (inactive) in the assay on HOP-62 NSCLC; 96.9% (inactive) in the assay on HOP-92 NSCLC; 103% (inactive) in the assay with NCI-H522 lung. The growth is 114% (inactive) in the assay on A549/ATCC NSCLC; 106% (inactive) in the assay with 786-0 renal; 106% (inactive) in the assay with COLO 205 colon; 106% (inactive) in the assay with DU-145 prostate; 90.3% (inactive) in the assay with K-562 leukemia; 96.9% (inactive) with MALME-3M melanoma. The growth with MDA-MB-231 breast is 110% (inactive); in the assay on RXF 393 renal, 113% (inactive); in the assay on SF-268 CNS, 98.9% (inactive); in the assay on SF-295 CNS, 107% (inactive); with SF-539 CNS, 100% (inactive); in the assay on UACC-257 melanoma, 104% (inactive). Also, the growth with M14 melanoma was 102% (inactive).

`CCCCCCCCCCSC(=N)N`: the growth in the assay with NCI-H226 lung is 99.7% (inactive); in the assay with NCI-H322M lung, 88.7% (inactive); in the assay on HOP-62 NSCLC it was 68% (inactive); in the assay on NCI-H460 lung, 23.8% (inactive); in the assay with HOP-92 NSCLC, 21.6% (inactive); with NCI-H522 lung it was 45.6% (inactive). Moreover, the growth was 77% (inactive) with A549/ATCC NSCLC; 51% (inactive) in the assay with 786-0 renal; -84% (active) in the assay with COLO 205 colon; 79.9% (inactive) in the assay on DU-145 prostate; 11.1% (inactive) in the assay with K-562 leukemia; 81.3% (inactive) in the assay with MALME-3M melanoma. The growth with MDA-MB-231 breast is 13% (inactive); with RXF 393 renal, 46.1% (inactive); in the assay on SF-268 CNS, 73.9% (inactive); with SF-295 CNS, 56.4% (inactive); in the assay on SF-539 CNS, 68.4% (inactive); in the assay on UACC-257 melanoma, 29.8% (inactive).

As to `O=C(C(=Cc1ccccc1)C(=O)c1ccccc1)c1ccccc1`, the growth is 66.7% (inactive) and 95.2% (inactive) with NCI-H23 lung; 68.4% (inactive) and 97.7% (inactive) in the assay on NCI-H226 lung; 89.6% (inactive) and 110% (inactive) in the assay on NCI-H322M lung; 102% (inactive) in the assay on HOP-62 NSCLC; 33.3% (inactive) and 96.3% (inactive) in the assay with NCI-H460 lung; 65.7% (inactive) and 84.3% (inactive) with HOP-92 NSCLC. Besides, the growth in the assay with NCI-H522 lung was 75.2% (inactive) and 68.9% (inactive); in the assay with A549/ATCC NSCLC, 81.6% (inactive) and 83.1% (inactive); in the assay with 786-0 renal, 73.5% (inactive) and 97.3% (inactive); in the assay on COLO 205 colon, 124% (inactive); in the assay on DU-145 prostate, 61.3% (inactive) and 102% (inactive); with K-562 leukemia, 35.5% (inactive) and 93.8% (inactive). The growth in the assay with MALME-3M melanoma was 88.4% (inactive) and 108% (inactive); in the assay on MDA-MB-231 breast, 70.5% (inactive) and 74.8% (inactive); with RXF 393 renal it was 66.5% (inactive) and 98.8% (inactive); in the assay on SF-268 CNS, 58.5% (inactive) and 83.3% (inactive); with SF-295 CNS, 65.4% (inactive) and 97.7% (inactive); in the assay with SF-539 CNS, 72.9% (inactive) and 96.9% (inactive). Also, the growth in the assay on UACC-257 melanoma was 73% (inactive) and 83.7% (inactive); in the assay on M14 melanoma, 47.5% (inactive).

As for `CCC(C)(C)c1cc(O)c(C(C)(C)CC)cc1O`, the growth was 38.5% (inactive) with NCI-H23 lung; 41.8% (inactive) with NCI-H226 lung; 45.6% (inactive) in the assay on NCI-H322M lung; 54.8% (inactive) in the assay with HOP-62 NSCLC; 21.2% (inactive) in the assay with NCI-H460 lung; -7.38% (active) in the assay with HOP-92 NSCLC. Also, the growth in the assay with A549/ATCC NSCLC is 49.9% (inactive); with COLO 205 colon it was 40.7% (inactive); with DU-145 prostate, 76.5% (inactive); in the assay with K-562 leukemia, 39.8% (inactive); with MALME-3M melanoma, 102% (inactive); in the assay on MDA-MB-231 breast, 6.91% (active). The growth in the assay with RXF 393 renal was 32.5% (inactive); in the assay on SF-268 CNS, 43.3% (inactive); with SF-295 CNS it was 24.6% (inactive); in the assay with SF-539 CNS it was 43% (inactive); with UACC-257 melanoma, 51% (inactive).

`Cc1cc(NS(=O)(=O)c2ccc(N=Nc3cc(N=Nc4ccc(S(=O)(=O)Nc5cc(C)nc(C)n5)cc4)c4c(NC(=O)C(Cl)Cl)cccc4c3OC(=O)C(Cl)Cl)cc2)nc(C)n1` (tested in a mixture with another compound): the growth with NCI-H23 lung is 107% (inactive); with NCI-H226 lung, 94.6% (inactive) and 96.1% (inactive); with NCI-H322M lung, 94.9% (inactive) and 87.3% (inactive); in the assay on HOP-62 NSCLC, 102% (inactive) and 103% (inactive); in the assay on NCI-H460 lung, 109% (inactive) and 103% (inactive); with HOP-92 NSCLC, 99% (inactive) and 120% (inactive). For the same compound, the growth in the assay on NCI-H522 lung is 86.1% (inactive) and 3.96% (active); with A549/ATCC NSCLC it was 98.9% (inactive) and 95.2% (inactive); in the assay on 786-0 renal, 111% (inactive) and 115% (inactive); in the assay with COLO 205 colon, 109% (inactive) and 113% (inactive); in the assay on DU-145 prostate, 118% (inactive) and 110% (inactive); in the assay on K-562 leukemia, 108% (inactive) and 117% (inactive). In addition, the growth in the assay on MALME-3M melanoma was 101% (inactive) and 94% (inactive); with MDA-MB-231 breast it was 81.8% (inactive) and 68.1% (inactive); in the assay on RXF 393 renal, 110% (inactive) and 93% (inactive); in the assay with SF-268 CNS it was 108% (inactive) and 115% (inactive); in the assay on SF-295 CNS, 86.2% (inactive); in the assay with SF-539 CNS, 99.3% (inactive) and 108% (inactive). Also, the growth in the assay on UACC-257 melanoma was 101% (inactive) and 92.8% (inactive); with M14 melanoma it was 113% (inactive) and 111% (inactive).
